Bioassay records as filed in PubChem BioAssay.
SARS PLpro yeast = inhibitors of SARS-CoV papain-like protease in yeast | S. cerevisiae expressing SARS-CoV PLpro, growth rescue | Potency, µM (series often up to 32.9 µM), without a hit: at the top dose activity, positive = growth rescue, most hits filed as activators | 330,000 compounds, 0.19% hits; calls by dose curve; further: 0% is about no effect; nearly all actives have a fitted effect of over 55% in size
Pf growth 96h = inhibits malaria parasite growth, 96 h. P. falciparum luciferase reporter growth, 96 h. Potency, µM (series often up to 28.7 µM), for the others: at the top dose activity change, negative = inhibition, usual class: inhibitors. 320,000 compounds, 6.9% hits. AID 504834; further: on the % scale 0 is the no-effect control and ±100 the full control effect
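Compounds incubated with erythrocytes infected by luciferase-expressing P. falciparum (2% hematocrit, 0.05% parasitemia final) for 96 hours, 37 C in 5% CO2. Growth inhibition scored as decreased luciferase luminescence.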
Pf growth 48h = P. falciparum growth inhibition at 48 hours (one generation). Potency, µM (top dose mostly 28.7 µM), inactives show at the top dose activity change, negative = inhibition, usual class: inhibitors. P. falciparum luciferase growth in erythrocytes, 48 h. AID 504832. 310,000 compounds, 5.9% hits; further: on the % scale 0 is the no-effect control and ±100 the full control effect
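Luciferase-expressing P. falciparum in infected erythrocytes (2% hematocrit, 0.1% parasitemia final) in RPMI 1640/0.5% Albumax were exposed to compound for 48 hours at 37 C, 5% CO2; growth read as luminescence.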
AMA1-RON2 inh = disrupts binding of P. falciparum AMA1 to RON2; AlphaScreen AMA1-biotinylated RON2 peptide binding; Potency, µM (doses to about 58.2 µM), inactives show top-dose activity change, negative = inhibition, most hits filed as inhibitors; 360,000 compounds, 0.2% hits; AID 720542;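 further: 0% = vehicle wells and -100% = peptide control; nearly all actives have a fitted effect of over 45% in size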
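AMA1 (3D7) with his tag at 25 nM final met compounds first, then biotinylated RON2 peptide at 25 nM; detection used donor plus acceptor beads, 10 µg/mL apiece, read by AlphaScreen after 30 min at room temperature.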
Starred values were filed as active, the others as inactive; ? = inconclusive; / = no result given; [ ] = dose if it differs, or a comment. A selection: hits, their analogues and other compounds. The true share with any hit is near 9.4%. Unless noted, the call rests on the fitted dose curve; in most records, active means well fitted curve in the direction sought with a large enough effect; inconclusive means small, poorly fitted or top-dose-only effect, or another doubt; inactive means no such curve, though single readings can be large; an effect the other way counts as inactive or inconclusive. Potency means the concentration at half of the fitted maximal effect.

SMILES	SARS PLpro yeast	Pf growth 96h	Pf growth 48h	AMA1-RON2 inh
CC1CCN(c2nc3c(=O)[nH]c(N)nc3n2[C@@H]2O[C@H](CO)[C@@H](O)[C@H]2O)CC1	-1%	11%	20%	6%
CC(C)CSc1nc(N2CCOCC2)c2c(c1C#N)CC(C)(C)SC2	-5%	?	9.3µM*	-20%
CCCCN(C)C(=O)C1CCN(CCCc2ccccc2)CC1	11%	/	2.3µM*	24%
COc1ccc(OC)c(C2C(C(=O)c3ccccc3)=C(C)Nc3nc4ccccc4n32)c1 (centres undefined)	2%	?	?	0%
Cc1ccc(S(=O)(=O)N(Cc2cccc(C)c2)C(=O)N2CCN(C)CC2)cc1	-2%	36%	?	11%
S=C1NCCOCCOCCOCCOCCN1	-5%	/	13%	5%
O=C(Nc1cccc(S(=O)(=O)N2CCCCC2)c1)C1CCCN1S(=O)(=O)c1ccccc1F (centres undefined)	-2%	?	10µM*	-4%
CC(C)CCOc1ccc(/C=N/N2C(=O)CSC2=S)cc1	1%	51%	13%	23%
COc1ccc(/C=C2/SC(=S)N(CCCC(=O)Nc3cccc(O)c3)C2=O)cc1	2%	?	15µM*	-16%
CCCCCCCCN1C(=O)[C@H](CC(=O)N2CCC(c3ccccc3)CC2)C[C@@]2(C(=O)OC)CC(C)(C)CC=C12	/	/	/	-10%
CCC1S/C(=C(\C#N)C(=O)NCc2ccco2)N(c2ccc(Br)cc2)C1=O (centres undefined)	-5%	/	-2%	-8%
Cn1c(SCc2cccc([N+](=O)[O-])c2)nc2c(c1=O)SCC2	1%	3.7µM*	?	?
CCOCCCNC(=O)c1cc(-c2ccc(Br)s2)nc2ccccc12	-3%	10µM*	/	20%
CC1=NN(C(=O)Cc2ccc([N+](=O)[O-])cc2)C(O)(C(F)(F)C(F)(F)F)C1 (centres undefined)	0%	?	0%	92%
Cc1ccc(SCC(=O)Nc2ccccc2N2CCOCC2)cc1	-10%	?	-12%	-2%
C=CC[C@@H](CC(=O)N[C@@H](CO)Cc1ccccc1)C(=O)N[C@H](COC(=O)[C@@H](CC=C)CC(=O)OC(C)(C)C)Cc1ccccc1	0%	/	/	-2%
CCN(CC)S(=O)(=O)c1cccc(NC(=O)c2cc(-c3cccs3)nn2-c2ccccc2)c1	10%	12µM*	-19%	-6%
O=C(CCc1ccccc1)NC(NC(=S)Nc1cccc(Cl)c1)C(Cl)(Cl)Cl (centres undefined)	6%	9.3µM*	?	1%
Cc1cc(=O)[nH]c(N/N=C/c2ccc(Cl)c([N+](=O)[O-])c2)n1	0%	?	2.3µM*	10%
Cc1cc(OC(C)C(=O)NCc2ccccn2)c2c(C)cc(=O)oc2c1 (centres undefined)	14%	3.7µM*	1.7µM*	53%
CCCCC(=O)Nc1ccc(NC(=O)c2ccco2)cn1	-4%	5%	49%	-13%
Cc1ccc(SCc2nc(-c3ccccc3)no2)cc1	-6%	2%	18%	74%
Cc1ccc(Oc2ccc(NC(=O)c3ccco3)cc2)cc1	-28%	-2%	0.93µM*	2%
Cc1c(CCOC(=O)c2ccccc2)sc[n+]1Cc1ccccc1	4%	-7%	5.2µM*	6%
CCOc1ccc(Cl)cc1S(=O)(=O)N1CCN(c2ccc(F)cc2)CC1	-14%	/	12µM*	-12%
SMILES	SARS PLpro yeast	Pf growth 96h	Pf growth 48h	AMA1-RON2 inh
CCNc1nc2c(c(=O)n(C)c(=O)n2C)n1Cc1ccc(Cl)cc1	3%	?	-7%	-9%
C/C(=N\NC(=S)NCc1ccccc1)c1cccc(Br)c1	-2%	0%	-9%	7%
CCOC(=O)CSc1ncccn1	-1%	0%	43%	8%
Cc1ccc(N2CCN(C(=O)c3ccccc3F)CC2)c(C)c1	-22%	3.3µM*	-15%	-4%
CC(=O)COC(=O)c1cccc(N2C(=O)C3C4C=CC(C4)C3C2=O)c1 (centres undefined)	14%	13µM*	-7%	7%
Cc1cccc(S(=O)(=O)c2c(N)n(/N=C/c3ccccc3)c3nc4ccccc4nc23)c1	13%	24%	/	2%
O=C(CSc1nnc(Cc2cccs2)n1-c1ccccc1)NC1CCCCC1	2%	-25%	?	-16%
COc1ccc(C2=NN(C(=O)COC(=O)c3ccc(NC(=O)CC#N)cc3)C(c3ccco3)C2)cc1 (centres undefined)	-6%	?	12µM*	0%
Cc1cccc2sc(N(CCCN(C)C)C(=O)c3cc4ccccc4oc3=O)nc12	-10%	?	-21%	-12%
N#Cc1c(N2CCCCC2)nc(N)c2c(N)nc3c(c12)CC(c1ccccc1)O3 (centres undefined)	1%	4.1µM*	5.9µM*	9%
Cc1ccc(Cn2c(CN3CCN(C(=O)c4ccco4)CC3)nc3c2c(=O)n(C)c(=O)n3C)cc1	12%	?	2.1µM*	-4%
CC(C)(C)C1CCC(OC(=O)C[N+]2(C)CCCC2)CC1 (centres undefined)	0%	71%	?	-1%
CSCCC(NC(=O)c1ccc([N+](=O)[O-])cc1Cl)C(=O)OCC(=O)N(C)C (centres undefined)	22%	54%	16%	?
O=C(O)CCCC(=O)Nc1ccccc1Oc1ccccc1	1%	59%	?	-5%
COc1ccc(CN(C(=O)CN2C(=O)C(C)Oc3ccccc32)C2CCCC2)c(OC)c1 (centres undefined)	-15%	8.3µM*	4.7µM*	-9%
O=c1[nH]c(C2CCCN(S(=O)(=O)c3ccc(F)cc3)C2)nc2c1nnn2Cc1ccc(F)cc1 (centres undefined)	1%	14%	?	-1%
CN1CCN(c2ccc(Cl)cc2NC(=O)/C=C/c2cccc(F)c2)CC1	-1%	?	9.3µM*	-3%
Cc1nn(-c2ccccc2)c(C)c1/C=N/NC(=O)c1ccccc1O	-6%	6.6µM*	3.7µM*	56%
O=c1c2ccccc2nnn1CSc1nnc(-c2ccco2)o1	?	1.2µM*	-3%	0%
Cc1ccc(SC(C)C(=O)Nc2ccccc2-c2ccccc2)cc1 (centres undefined)	-41%	13µM*	-18%	-1%
OC1(C#CCN2CCCC2)c2ccccc2-c2ccccc21	0%	?	12µM*	11%
Cc1ccnc(Sc2ccc([N+](=O)[O-])cn2)n1	0%	13µM*	?	-3%
Cc1noc(C(=O)Nc2cccc(Cl)c2)c1Cl	-4%	9.3µM*	109%	5%
Cc1ccc(OCC(=O)NCCNC(=O)c2ccncc2)cc1	1%	33%	22%	0%
O=C(NCC1CCCO1)c1cc(S(=O)(=O)N2CCCCC2)ccc1Cl (centres undefined)	7%	18%	4%	14%
Cc1ccc(N2C(=O)NC(=O)/C(=C\c3ccsc3)C2=O)cc1C	2%	7.4µM*	5%	/
